This is a sample that favours compounds with a hit; in the whole collection about 16% have one here.
DT40 TDP1 no CPT: qHTS for Inhibitors of human tyrosyl-DNA phosphodiesterase 1 (TDP1): qHTS in cells in absence of CPT. hit rate 15% among 420,000. Potency, µM (top dose mostly 46.2 µM), inactives show at the highest dose activity change, negative = growth inhibition, actives largely listed as inhibitors. DT40 Tdp1-/- hTDP1 cells, no CPT, ATP luminescence, 48 h; note: potency is the fitted concentration of half-maximal effect; % is set by controls: 0 for no effect and ±100 for the full control effect; nearly all actives have a fitted effect of over 55% in size
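A cellular qHTS used chicken DT40 cells lacking endogenous Tdp1 but carrying stably transfected human TDP1. Compounds were applied without camptothecin, and cell growth kinetics were judged by ATP-dependent luminescence after ≥48 hr.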
miR-21 act: qHTS Assay for Modulators of miRNAs and/orActivators of miR-21; Potency, µM (doses to about 38.3 µM), for the others: at the highest dose activity change, positive = activation, actives largely listed as activators; HeLa miR-21 FLuc reporter, luciferase, 48 h; 340,000 tested, under 10 active;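 note: % of control where 0% means no effect; miR-21 action dims this reporter so a rising signal means less miR-21 action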
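Using DMEM plus 10% FBS, HeLa miR-21-FLuc cells are incubated with test compounds (final up to about 40uM) for 48 hours; firefly luciferase signal is then imaged following reagent-mediated lysis.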
DT40 TDP1 CPT: qHTS for Inhibitors of human tyrosyl-DNA phosphodiesterase 1 (TDP1): qHTS in cells in presence of CPT. chicken DT40 Tdp1-/-;hTDP1 cells + 20 nM CPT, ATP luminescence, 48 h. Potency, µM (highest dose often 46.2 µM), for the others: at the highest dose activity change, negative = growth inhibition, hits mostly inhibitors. hit rate 12% among 420,000; note: potency is the fitted concentration of half-maximal effect; % is set by controls: 0 for no effect and ±100 for the full control effect; nearly all actives have a fitted effect of over 55% in size
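Chicken DT40 Tdp1-/- cells complemented with human TDP1, 400 cells/well, exposed to compounds plus 20 nM camptothecin for at least 48 h at 37 C; viability read as ATP content by CellTiter-Glo luminescence.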
uPA surface inh: qHTS for Inhibitors of Cell Surface uPA Generation. cell surface uPA generation assay, qHTS. Potency, µM (doses to about 38.3 µM), without a hit: at the top dose activity change, negative = inhibition, actives largely listed as inhibitors. hit rate 0.31% among 330,000; active = well fitted inhibition curve with a large enough effect; inconclusive = small, poorly fitted or top-dose-only effect; inactive = no such curve, though single readings can be large or run the other way; tested in mouse RAW 264.7 cells; note: potency is the fitted concentration of half-maximal effect; % is set by controls: 0 for no effect and ±100 for the full control effect; nearly all actives have a fitted effect of over 55% in size
TDP1 inh: qHTS Assay for Inhibitors of Tyrosyl-DNA Phosphodiesterase (TDP1); AID 485290, 2010; hit rate 0.28% among 350,000; Potency, µM (series often up to 130 µM), for inactives: at the highest dose activity change, negative = inhibition, actives largely listed as inhibitors; recombinant TDP1, AlphaScreen DNA substrate cleavage; note: potency is the fitted concentration of half-maximal effect; % is set by controls: 0 for no effect and ±100 for the full control effect; nearly all actives have a fitted effect of over 40% in size
Target sequence (Q9NUW8 whole entry, looked up): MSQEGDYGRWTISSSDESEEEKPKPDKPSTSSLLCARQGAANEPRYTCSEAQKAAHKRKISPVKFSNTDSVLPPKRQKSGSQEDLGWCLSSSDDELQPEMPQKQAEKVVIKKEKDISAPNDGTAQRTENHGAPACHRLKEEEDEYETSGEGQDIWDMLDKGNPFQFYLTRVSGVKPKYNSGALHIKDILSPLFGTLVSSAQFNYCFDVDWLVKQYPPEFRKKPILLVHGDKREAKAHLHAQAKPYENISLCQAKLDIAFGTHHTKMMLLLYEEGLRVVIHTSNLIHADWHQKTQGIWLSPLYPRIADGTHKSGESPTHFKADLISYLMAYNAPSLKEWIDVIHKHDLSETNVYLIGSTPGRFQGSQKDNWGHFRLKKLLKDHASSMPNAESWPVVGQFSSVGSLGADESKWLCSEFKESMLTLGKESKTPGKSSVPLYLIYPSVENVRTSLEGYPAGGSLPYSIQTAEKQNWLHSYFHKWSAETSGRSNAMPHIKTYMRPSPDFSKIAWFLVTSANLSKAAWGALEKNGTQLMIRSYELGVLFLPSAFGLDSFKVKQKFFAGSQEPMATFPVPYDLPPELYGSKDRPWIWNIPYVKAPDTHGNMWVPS
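Recombinant human Tdp1 (E. coli-expressed, 1 nM final) preincubated with compounds 15 min at room temperature, then 5'-biotin/3'-phosphotyrosine-FITC DNA substrate (15 nM final) added for 5 min. AlphaScreen beads (10 ug/ml final) added 10 min; cleavage lowers signal.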
Numbers without * were called inactive; ? = inconclusive; . = no result given; [ ] = remark or other dose. Unless noted, calls come from the whole dose curve; as a rule, active = well fitted curve in the direction sought with a large enough effect; inconclusive = small, poorly fitted or top-dose-only effect, or another doubt; inactive = no such curve, though single readings can be large; an effect the other way counts as inactive or inconclusive.

SMILES | DT40 TDP1 no CPT | miR-21 act | DT40 TDP1 CPT | uPA surface inh | TDP1 inh
C=CCn1c(SCC(N)=O)nc2scc(-c3ccc(C)o3)c2c1=O | 8% | -83% | -11% | 0% | 8%
CC(C)CCNC(=O)c1ccc2c(c1)N(Cc1cccc(Cl)c1)C(=O)c1ccccc1S2 | 21µM* | -1% | ? | . | 0%
O=C(Nc1ccc2c(c1)OCO2)C1CC(=O)N(c2ccc3c(c2)OCCO3)C1 (centres undefined) | -3% | -2% | 9% | -1% | 0%
O=C(Nc1ccc(Oc2c(F)c(F)c(F)c(F)c2F)cc1)OC1CCN2Cc3ccccc3N=C12 (centres undefined) | 2.3µM* | 8% | 5.2µM* | -12% | 9%
CCCCNc1c(-c2ccc(SC3CCCCC3)c(OC)c2)nc2ccc(C)cn12 | 18µM* | . | 23µM* | ? | 4%
FC(F)(F)c1ccc2c(c1)nc1n2CCCC1 | -13% | -30% | -1% | -8% | 2%
CCCC(c1nnnn1C1CCCCC1)N1CCN(c2ncccn2)CC1 (centres undefined) | ? | -7% | -18% | -6% | 4%
CCOc1ccc(S(=O)(=O)Nc2ccc(C(=O)NCC(C)(C)N3CCOCC3)cc2)cc1 | -16% | . | ? | 3% | 5%
Cn1c(=O)c([N+](=O)[O-])c(NCCc2ccccc2)c2ccccc21 | 16µM* | 0% | ? | -3% | 5%
Cc1cc(C)c(C)c(S(=O)(=O)N2CCN(C(=O)CNC(=O)c3ccco3)CC2)c1C | -1% | . | -18% | -19% | -1%[56.1 µM]
CN(Cc1ccccc1)C(=O)c1cc(-c2cccc(Cl)c2)on1 | ? | -27% | 23µM* | . | -8%
O=C(N/N=C/c1ccc(OC(=O)c2ccccc2)cc1)c1cccc(O)c1 | 16µM* | -25% | ? | -2% | 6%
O=C1C(Cl)=C(Nc2ccccc2)C(=O)c2ccccc21 | 2.9µM* | -14% | 2.1µM* | 15% | 1%
COc1ccc(Cc2noc(CN3CCCC(C(=O)c4cccs4)C3)n2)cc1OC (centres undefined) | ? | 20% | 4% | -5% | 3%
O=C(NCCC1=CCCCC1)NC1CCCCC1 | -1% | -48% | 6% | 1% | 2%
COc1ccccc1Nc1c2ccccc2nc2ccccc12 | 16µM* | ? | 16µM* | -20% | .
CCOC(=O)C1(Cc2ccccc2)CCCN(Cc2cccc(C(C)=O)c2)C1 (centres undefined) | 16µM* | 20% | ? | 2% | 4%
CCCCOCCCNC(=O)C[C@@H]1C[C@@]2(C(=O)OCC)CCC=C2N(Cc2cccc3ccccc23)C1=O | 18µM* | . | 21µM* | . | .
COc1ccc(N(CCC#N)C(=O)/C(C#N)=C\c2cccs2)cc1 | -19% | -4% | -12% | -2% | 3%
Cc1cc2nc(-c3cccc(NC(=O)CSc4ccc(Cl)cc4)c3)oc2cc1C | ? | -52% | 16µM* | . | 6%
Cc1ccc(OCCOCCn2ccnc2)c(Br)c1 | 23µM* | -30% | -26% | 2% | 8%
Cc1ccc([C@H]2C[C@H](O)[C@@H](n3cc(-c4ccc(F)cc4)nn3)CN2CC2CCCCC2)cc1 | -9% | . | -8% | . | .
Cc1cnc(-n2ncc(C(=O)NCCc3cccnc3)c2C)nc1-c1cccs1 | 21µM* | . | -5%[9.04 µM] | . | .
O=C(CCCn1c(=S)[nH]c2cc3c(cc2c1=O)OCO3)N1CCN(c2ccccc2F)CC1 | 18µM* | -9% | ? | . | 3%
COc1ccc([N+](=O)[O-])cc1NC(=O)C(C)Sc1nc(-c2ccccc2)cs1 (centres undefined) | ? | 1% | 18µM* | 3% | 5%
SMILES | DT40 TDP1 no CPT | miR-21 act | DT40 TDP1 CPT | uPA surface inh | TDP1 inh
CCOC(=O)N1CCN(Cc2nc3cc(NC(=O)c4ccccc4[N+](=O)[O-])ccc3n2C(C)C)CC1 | 16µM* | -1% | 16µM* | . | 4%
CC1CCCC(C)N1C(=O)CSc1nc(N)c(-c2ccccc2)c(=O)[nH]1 (centres undefined) | 1% | 1% | 7% | 3% | 5%
Cc1ccc(-c2noc(-c3ccccc3F)n2)cc1 | -6% | -64% | 7% | -6% | -11%
O=C(c1ccc(Cn2cc([N+](=O)[O-])cn2)o1)N1N=C(C(F)F)CC1(O)C(F)F (centres undefined) | -6% | -1% | 2% | -12% | 4%
Cc1c(/C(O)=C2\C(=O)C(=O)N(CCN(C)C)C2c2cccs2)cnn1-c1ccccc1 (centres undefined) | -1% | -49% | -8% | 0% | 3%
O=C(NC1CCCCC1)N(Cc1nc2ccccc2c(=O)[nH]1)C1CCCC1 | ? | -1% | -24% | 0% | 5%
CC1CCN(S(=O)(=O)c2nnc(NC(=O)c3cccc(F)c3)s2)CC1 | ? | -4% | ? | . | 1%
Cn1c(/C(C#N)=C(\O)COc2ccc3ccccc3c2)nc2ccccc21 | 26µM* | -8% | ? | 11% | -2%
CC(C)C(NC(=O)C(c1ccccc1)c1ccccc1)c1nc2ccccc2[nH]1 (centres undefined) | ? | 1% | ? | -5% | 4%
COc1ccc2[nH]c3c(=O)n(Cc4ccc(C(=O)N5CCC(C(N)=O)CC5)cc4)c(=S)[nH]c3c2c1 | 29µM* | 1% | ? | 6% | -3%
COc1cc(Cl)c(C)cc1Nc1nc2ccccc2c2nnc(C)n12 | -15% | -2% | 0% | . | 3%
CCCCCC(=O)N/N=C(\C)c1ccc(Cl)cc1 | ? | -9% | -27% | . | 3%
CC1(C2CC2)NC(=O)N(CC(=O)N2CCN(c3ccc(F)cc3)CC2)C1=O (centres undefined) | -17% | . | -14% | 8% | -5%
Cc1ccc(-c2cc(C(=O)N/N=C/c3ccc([N+](=O)[O-])o3)c3ccccc3n2)o1 | 13µM* | 19% | 18µM* | -18% | -12%
O=C(NCCS(=O)(=O)N1CCN(c2ccc(F)cc2)CC1)c1ccc(Br)o1 | ? | 6% | -29% | 8% | 6%
COc1ccccc1S(=O)(=O)N(C)C[C@@H]1OCc2cnnn2CCCC(=O)N([C@@H](C)CO)C[C@H]1C | 3% | . | 0% | . | .
O=C(Nc1ccccn1)c1cccs1 | 26µM* | -31% | 18µM* | -5% | 5%
Fc1ccc(/C=C/c2ccc3ccccc3n2)cc1 | 2.8µM* | . | 2.8µM* | . | .
O=Cc1ccc(/C=C2\C=Cc3ccccc32)cc1 | 6.3µM* | . | 5.6µM* | . | .
